Measurements published in PubChem BioAssay (Tox21).
Records with an inconclusive call do not appear. Active and inactive are the calls of the source. Unless noted, the call rests on the fitted dose curve.

What was measured:
[1] = Nuclear factor erythroid 2-related factor 2/antioxidant responsive element (Nrf2/ARE) small molecule agonists: qHTS cell viability counter screen in human keratinocytes (AID 1919968; active means well fitted curve in the direction sought with a large enough effect in the repeat runs; an effect the other way counts as inactive or inconclusive; further: nearly all actives have a fitted effect of over 55% in size)
In short: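 Seed 1,500 KeratinoSens cells per well, then incubate 5 h at 37 C/5% CO2. Add compounds in DMSO and incubate 23 h. Add CellTiter-Fluor, wait 1 h and read fluorescence.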

[2] = Nuclear factor erythroid 2-related factor 2/antioxidant responsive element (Nrf2/ARE) small molecule agonists: luciferase reporter gene qHTS assay in human keratinocytes (AID 1919969); further: nearly all actives have a fitted effect of over 35% in size; further: potency means the concentration at half of the fitted maximal effect
[3] = molecular target: Gonadotropin-releasing hormone receptor (Homo sapiens) (UniProt P30968); test: Human gonadotropin-releasing hormone receptor (GnRHR) small molecule agonists, calcium flux assay in GnRHR-HEK293 cells (AID 1920063); further: nearly all actives have a fitted effect of over 35% in size
In short: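 Cells: HEK293 stably expressing human GnRHR. Steps: overnight (18 h) culture, 1 h calcium dye loading at 37 C, compound addition, kinetic fluorescence read at 480/540 nm. Each compound tested at 15 concentrations in triplicate.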

[4] = molecular target: KiSS-1 receptor (Homo sapiens) (UniProt Q969F8); test: Human kisspeptin (KISS1R) small molecule agonists, calcium flux assay in KISS1R-HEK293 cells (AID 1920064; active means well fitted curve in the direction sought with a large enough effect in the repeat runs; an effect the other way counts as inactive or inconclusive)
In short: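 Cells plated and incubated 18 h; dye added, 1 h at 37 C; compounds in DMSO pinned in; signal read at 480/540 nm every second for 3 min. Each compound tested at 15 concentrations in triplicate.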

[5] = G protein-coupled receptor (GPCR) small molecule agonists, calcium flux assay: HEK293 wild type cell line counter screen (AID 1920065)
In short: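 Counter-screen of the Tox21 10K library for non-specific calcium release: dye-loaded cells received compounds in DMSO and were monitored by kinetic fluorescence (480/540 nm, 3 min). Fifteen concentrations, run in triplicate.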

[6] = p53 small molecule agonists, cell-based qHTS assay with human liver microsomes (AID 1963577);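 further: p53 response element beta-lactamase reporter cells with liver microsomes plus NADPH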
In short: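 Steps: plate p53RE-bla cells, incubate 5 h at 37 C; add compound in DMSO; add microsomes (0.5 mg/mL final) and NADPH (0.5 mg/mL final); incubate 16 h at 37 C; add LiveBLAzer, 2 h RT; read fluorescence.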

[7] = p53 small molecule agonists, cell-based qHTS assay with rat liver microsomes (AID 1963578)
In short: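 Metabolic activation is supplied by rat liver microsomes with NADPH (each 0.5 mg/mL final). p53RE-bla cells incubate with compound 16 h at 37 C; reporter activity is measured by LiveBLAzer fluorescence.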

[8] = p53 small molecule agonists, cell-based qHTS assay with human liver microsomes: qHTS cell viability counter screen (AID 1963579); further: nearly all actives have a fitted effect of over 45% in size
In short: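 After the 460/530 nm beta-lactamase read, CellTiter-Glo was added to the same wells and luminescence measured after 30 min at room temperature, giving viability of p53RE-bla cells treated 16 h with compounds plus microsomes and NADPH.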

[9] = p53 small molecule agonists, cell-based qHTS assay with rat liver microsomes: qHTS cell viability counter screen (AID 1963580); further: nearly all actives have a fitted effect of over 45% in size
In short: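 p53RE-bla HCT-116 cells were exposed 16 h at 37 C to compounds with rat liver microsomes (0.5 mg/mL) and NADPH (0.5 mg/mL). Viability was measured in the same wells as ATP content by CellTiter-Glo luminescence.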

[10] = p53 small molecule agonists, cell-based qHTS assay: qHTS cell viability counter screen (AID 1963581); further: nearly all actives have a fitted effect of over 45% in size
In short: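 Cells: HCT-116 with p53 response element-driven beta-lactamase. Treatment: 16 h, 37 C, compounds in DMSO. Read: CellTiter-Glo luminescence after 30 min RT.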

[11] = p53 small molecule agonists, cell-based qHTS assay (AID 1963582; active means well fitted activation curve with a large enough effect in the signal ratio in the repeat runs, not every such curve was filed as active; the % refers to the signal ratio)
In short: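 Quantitative HTS in p53RE-bla cells: after a 5 h settling period, compounds delivered in DMSO were left on cells for 16 h at 37 C, and reporter induction was measured as fluorescence following 2 h substrate loading.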

[12] = molecular target: 5-hydroxytryptamine receptor 2A (Homo sapiens) (UniProt P28223); test: 5-hydroxytryptamine receptor 2A (HTR2A) small molecule agonists, cell-based qHTS assay (AID 1963587); further: nearly all actives have a fitted effect of over 30% in size
In short: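 CHO cells stably expressing human HTR2A, plated 18 h, loaded with calcium dye 1 h at 37 C. Agonist mode: compounds added and intracellular calcium fluorescence recorded kinetically for 2 min at 1 sec intervals.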

[13] = molecular target: Muscarinic acetylcholine receptor M1 (Homo sapiens) (UniProt P11229); test: Cholinergic receptor muscarinic 1 (CHRM1) small molecule antagonists, cell-based qHTS assay (AID 1963588); further: nearly all actives have a fitted effect of over 40% in size
In short: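 CHRM1-CHO calcium-flux assay, antagonist mode. Cells were seeded 18 h, dye-loaded 1 h at 37 C and given compound for 5 min at RT, then acetylcholine was added at 50nM. FDSS fluorescence was read 3 min; 15 concentrations, three runs.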

[14] = molecular target: Muscarinic acetylcholine receptor M1 (Homo sapiens) (UniProt P11229); test: Cholinergic receptor muscarinic 1 (CHRM1) small molecule agonists, cell-based qHTS assay (AID 1963589); further: nearly all actives have a fitted effect of over 35% in size
In short: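 Agonist-mode qHTS in CHO cells stably carrying human muscarinic M1. Intracellular calcium is tracked by fluorescence every second after compound transfer; each compound runs at 15 concentrations in three independent runs.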

[15] = cAMP Responsive Elements (CRE) small molecule antagonists, cell-based qHTS assay (AID 1963591; active means well fitted inhibition curve with a large enough effect in the signal ratio in the repeat runs, not every such curve was filed as active; the % refers to the signal ratio)
In short: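 Antagonist mode: test compounds are co-incubated with the adenylyl cyclase activator NKH477 (0.25 uM final) on CRE-bla HEK293T cells for 3 h at 37 °C, followed by LiveBLAzer substrate loading.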

[16] = molecular target: Beta-2 adrenergic receptor (Homo sapiens) (UniProt P07550); test: Adrenergic beta2 receptor (ADRB2) small molecule antagonists, cell-based qHTS assay (AID 1963592); further: series mostly up to about 92 µM; nearly all actives have a fitted effect of over 50% in size
In short: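 Cells (CHO, stable ADRB2 overexpression) incubated 18-20hr at 37C; compounds added from DMSO; agonist mix (1nM isoproterenol, 100uM IBMX, 25uM Ro-20-1724) added; 0.5hr RT; d2-cAMP and anti-cAMP-cryptate added; 1hr RT; 665/615 nm read.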

[17] = molecular target: D(2) dopamine receptor (Homo sapiens) (UniProt P14416); test: Dopamine D2 receptor (DRD2) small molecule antagonists, cell-based qHTS assay (AID 1963595; active means well fitted inhibition curve with a large enough effect in the signal ratio in the repeat runs, with a control signal flat; the % refers to the signal ratio)
In short: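 Antagonism was scored as restored cAMP in HEK293-DRD2 cells. These cells were stimulated with 200 nM NKH477 and 12 nM quinpirole for 30 min at room temperature, in the presence of 0.1 mM Ro20-1724.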

[18] = cAMP Responsive Elements (CRE) small molecule agonists, cell-based qHTS assay (AID 1963590)
In short: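 Agonist mode qHTS in CRE-bla HEK 293T cells: compounds dosed from DMSO for 3 h at 37 C/5% CO2, followed by LiveBLAzer B/G FRET substrate for 2 h at room temperature.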

[19] = molecular target: D(2) dopamine receptor (Homo sapiens) (UniProt P14416); test: Dopamine D2 receptor (DRD2) small molecule agonists, cell-based qHTS assay (AID 1963594); further: nearly all actives have a fitted effect of over 35% in size
In short: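 HEK293 cells stably expressing human DRD2, pre-treated with PDE inhibitor Ro20-1724 (0.1 mM final) and compound 10 min at room temperature, then stimulated with NKH477 (200nM […]) for 30 min. cAMP read by HTRF (665/620 nm).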

Measured: Potency

Muscarinic acetylcholine receptor M1 (Homo sapiens), sequence (P11229 whole entry, looked up): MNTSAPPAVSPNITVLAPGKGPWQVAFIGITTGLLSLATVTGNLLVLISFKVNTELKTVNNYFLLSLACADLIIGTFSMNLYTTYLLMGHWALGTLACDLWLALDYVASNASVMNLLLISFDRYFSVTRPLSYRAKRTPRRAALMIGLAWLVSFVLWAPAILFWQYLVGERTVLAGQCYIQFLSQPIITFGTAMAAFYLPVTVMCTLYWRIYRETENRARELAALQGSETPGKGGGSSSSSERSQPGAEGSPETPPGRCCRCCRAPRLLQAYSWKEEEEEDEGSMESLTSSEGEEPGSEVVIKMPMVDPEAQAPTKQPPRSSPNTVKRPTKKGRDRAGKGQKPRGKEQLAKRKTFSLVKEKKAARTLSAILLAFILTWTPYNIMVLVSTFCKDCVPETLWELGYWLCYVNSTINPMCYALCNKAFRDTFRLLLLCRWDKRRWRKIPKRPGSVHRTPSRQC
Beta-2 adrenergic receptor (Homo sapiens), sequence (P07550 whole entry, looked up): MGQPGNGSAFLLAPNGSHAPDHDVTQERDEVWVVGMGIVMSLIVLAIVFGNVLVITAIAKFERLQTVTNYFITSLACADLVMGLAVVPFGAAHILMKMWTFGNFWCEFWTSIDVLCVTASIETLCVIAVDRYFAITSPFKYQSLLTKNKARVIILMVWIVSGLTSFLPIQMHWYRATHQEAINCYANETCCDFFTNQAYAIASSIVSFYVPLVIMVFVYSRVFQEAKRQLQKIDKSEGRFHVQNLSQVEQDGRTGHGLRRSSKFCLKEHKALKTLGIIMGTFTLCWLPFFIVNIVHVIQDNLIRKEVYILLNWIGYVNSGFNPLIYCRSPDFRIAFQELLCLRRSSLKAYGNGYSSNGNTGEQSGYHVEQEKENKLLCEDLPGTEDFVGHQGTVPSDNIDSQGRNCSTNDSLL
5-hydroxytryptamine receptor 2A (Homo sapiens), sequence (P28223 whole entry, looked up): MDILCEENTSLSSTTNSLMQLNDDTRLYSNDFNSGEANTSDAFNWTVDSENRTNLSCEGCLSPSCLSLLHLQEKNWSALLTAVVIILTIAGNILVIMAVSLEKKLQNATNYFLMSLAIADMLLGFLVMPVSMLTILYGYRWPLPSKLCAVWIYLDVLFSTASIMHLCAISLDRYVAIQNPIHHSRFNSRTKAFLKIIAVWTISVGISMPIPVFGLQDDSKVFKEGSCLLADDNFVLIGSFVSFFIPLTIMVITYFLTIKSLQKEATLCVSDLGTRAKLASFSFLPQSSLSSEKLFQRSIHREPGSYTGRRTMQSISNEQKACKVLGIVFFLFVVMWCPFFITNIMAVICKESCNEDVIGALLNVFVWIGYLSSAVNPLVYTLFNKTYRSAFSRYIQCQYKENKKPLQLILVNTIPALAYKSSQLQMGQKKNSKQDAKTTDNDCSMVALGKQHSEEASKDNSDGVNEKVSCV
Gonadotropin-releasing hormone receptor (Homo sapiens), sequence (P30968 whole entry, looked up): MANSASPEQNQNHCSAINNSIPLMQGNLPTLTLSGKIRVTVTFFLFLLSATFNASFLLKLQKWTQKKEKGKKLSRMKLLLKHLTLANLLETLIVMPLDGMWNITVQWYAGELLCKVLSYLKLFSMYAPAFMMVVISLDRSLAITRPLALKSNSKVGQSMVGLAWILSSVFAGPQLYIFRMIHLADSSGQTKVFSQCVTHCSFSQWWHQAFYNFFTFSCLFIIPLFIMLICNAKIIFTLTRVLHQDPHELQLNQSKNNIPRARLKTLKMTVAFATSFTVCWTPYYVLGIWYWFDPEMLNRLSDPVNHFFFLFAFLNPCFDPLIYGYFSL
D(2) dopamine receptor (Homo sapiens), sequence (P14416 whole entry, looked up): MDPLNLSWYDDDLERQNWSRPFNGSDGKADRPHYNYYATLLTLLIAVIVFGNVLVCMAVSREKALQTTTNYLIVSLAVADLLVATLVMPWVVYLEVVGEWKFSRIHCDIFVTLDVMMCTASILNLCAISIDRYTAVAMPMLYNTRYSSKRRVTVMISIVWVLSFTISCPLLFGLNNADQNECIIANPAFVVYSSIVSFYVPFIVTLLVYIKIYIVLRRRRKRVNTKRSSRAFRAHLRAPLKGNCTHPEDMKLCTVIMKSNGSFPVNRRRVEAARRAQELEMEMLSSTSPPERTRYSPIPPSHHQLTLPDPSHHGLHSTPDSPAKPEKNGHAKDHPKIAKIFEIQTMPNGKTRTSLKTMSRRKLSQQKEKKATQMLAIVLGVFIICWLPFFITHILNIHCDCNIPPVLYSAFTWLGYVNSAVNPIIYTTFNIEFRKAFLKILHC
KiSS-1 receptor (Homo sapiens), sequence (Q969F8 whole entry, looked up): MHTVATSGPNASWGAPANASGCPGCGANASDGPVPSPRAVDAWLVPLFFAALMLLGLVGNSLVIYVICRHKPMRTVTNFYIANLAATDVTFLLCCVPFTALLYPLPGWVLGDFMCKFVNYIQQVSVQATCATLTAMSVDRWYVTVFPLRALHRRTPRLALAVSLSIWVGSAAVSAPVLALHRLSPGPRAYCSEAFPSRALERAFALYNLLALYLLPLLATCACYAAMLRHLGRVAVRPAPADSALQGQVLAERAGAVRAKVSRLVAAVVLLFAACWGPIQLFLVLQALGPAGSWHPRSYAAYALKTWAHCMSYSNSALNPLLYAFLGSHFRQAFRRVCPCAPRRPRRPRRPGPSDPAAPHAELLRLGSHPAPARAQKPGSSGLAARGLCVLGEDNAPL

COc1cc(NS(=O)(=O)c2ccc(N)cc2)ncn1
inactive: [1] | [2] | [3] | [4] | [5] | [6] | [7] | [8] | [9] | [10] | [11] | [12] | [13] | [14] | [15] | [16] | [17]

Cc1cscn1
inactive: [1] | [2] | [3] | [4] | [5] | [6] | [7] | [8] | [9] | [10] | [11] | [12] | [13] | [14] | [18] | [15] | [16] | [19] | [17]

CCOC(=O)Cn1cccc1-c1nc(-c2ccc(OC)cc2)c(-c2ccc(OC)cc2)s1
inactive: [1] | [2] | [3] | [4] | [5] | [6] | [7] | [8] | [9] | [10] | [11] | [12] | [13] | [14] | [15] | [16] | [19] | [17]

COC(=O)CS
inactive: [1] | [3] | [4] | [5] | [6] | [7] | [8] | [9] | [10] | [11] | [12] | [13] | [14] | [18] | [16] | [19] | [17]
active: [2] 52.4 µM

CC(C)CC(=O)C1C(=O)c2ccccc2C1=O
inactive: [1] | [2] | [3] | [4] | [5] | [6] | [7] | [8] | [9] | [10] | [11] | [12] | [13] | [14] | [15] | [16] | [19] | [17]

COc1cc2c(cc1OC)C(=O)CC2
inactive: [1] | [2] | [3] | [4] | [5] | [6] | [7] | [8] | [9] | [10] | [11] | [12] | [13] | [14] | [18] | [15] | [16] | [19] | [17]

CN1CC(=O)NC1=N
inactive: [1] | [2] | [3] | [4] | [5] | [6] | [7] | [8] | [9] | [10] | [11] | [12] | [13] | [14] | [18] | [19] | [17]

CC12CCCC=C1C(=O)OC2=O (stereo not drawn)
inactive: [1] | [2] | [3] | [4] | [5] | [6] | [7] | [8] | [9] | [10] | [11] | [12] | [13] | [14] | [18] | [15] | [16] | [19] | [17]

Cc1cccc(C)c1NC(=O)c1ccc(N)cc1
inactive: [1] | [2] | [3] | [4] | [5] | [6] | [7] | [8] | [9] | [10] | [11] | [12] | [13] | [14] | [15] | [16] | [19] | [17]
